# Test results: PubChem BioAssay (Tox21)
# Results filed as inconclusive are left out. Unmarked numbers belong to inactive results. Calls come from the whole dose curve; as a rule, active = well fitted cell-killing curve with a large enough effect in the repeat runs; inconclusive = weak or mixed curves, or effect the other way; inactive = flat fitted curve, though single readings scatter.
# Experiment: qHTS RealTime-Glo MT Cell Viability Assay in HEK293 cells - 0 hour (AID 1224880); note: top concentration of the series differs between compounds; nearly all actives have a fitted effect of over 45% in size
# Settings: RealTime-Glo luminescence; series mostly up to 76.8 µM; activity change, negative = cytotoxicity: at the top concentration
# From the text: U.S. Tox21 Program National Center for Advancing Translational Sciences [NCATS] NIH Chemical Genomics Center [NCGC] U.S. Environmental Protection Agency [EPA] National Institutes of Environmental Health Sciences [NIEHS] National Toxicology Program [NTP] U.S. Food and Drug Administration [FDA] Tox21 Assay Overview: Measure of cell viability is critical in the cell-base assay. Analysis of cell viability is necessary for the characterization of cell responses to cytotoxic drugs and environmental stress. A RealTime-Glo MT Cell Viability Assay to monitor cell viability in real time of continues cell culture during 40 hours of compound treatment was used to screen Tox21 10K library compounds in Hek293 cells. The RealTime-Glo MT Cell Viability Assay is a nonlytic, homogeneous, bioluminescent method to measure cell viability in real time using a simple, plate-based method. The assay involves adding NanoLuc luciferase and a cell-permeant prosubstrate to cells in culture. Viable cells reduce the proprietary prosubstrate to generate a substrate for NanoLuc luciferase. This substrate diffuses from cells into the surrounding culture medium, where it is rapidly used by the NanoLuc Enzyme to produce a luminescent signal. The signal correlates with the number of viable cells, making the assay well suited for cytotoxicity studies.
# Tox21 Assay Protocol Summary: The mixture of Hek293 cell suspension and reagents were dispensed at 600cells/6 ul/well in 1536-well tissue culture treated black solid bottom plates using a Multidrop dispenser. After the assay plates were incubated at a 37 C/5% CO2 incubator for 5 hours, 23 nL of compounds dissolved in DMSO, positive and negative controls was transferred to the assay plate by a pintool work station. The plates were incubated at 37 C for 40 hours. The luminescence intensity were measured at 0h, 8h, 16h, 24h, 32h and 40h time points using ViewLux plate reader during compound treatment.
# % is set by controls: 0 for no effect and ±100 for the full control effect.
row,Compound,"activity change, negative = cytotoxicity"
1,O=c1[nH]c2ccccc2n1C1CCNCC1,-3.5% [at 35.3 µM]
2,O=C(O)C(Cl)Br (stereo not given),-8.52%
3,CCSC(=O)Cl,1.75%
4,O=C(Cl)C(Cl)Cl,-1.76%
5,CC(C)(N)Cc1ccc(Cl)cc1,1.88% [at 35.3 µM]
6,CC#Cc1cc(C)nc(Nc2ccccc2)n1,2.79%
7,CC[C@@H](CO)NC(=O)[C@@H]1C=C2c3cccc4c3c(cn4C)C[C@H]2N(C)C1,-7.1% [at 35.3 µM]
8,C=CCC1(C(C)CC)C(=O)NC(=O)NC1=O (stereo not given),-4.06% [at 35.3 µM]
9,O=CCCl,3.02%
10,COc1cccc(C=O)c1,9.43%
11,CON(C)C(=O)Nc1ccc(Br)c(Cl)c1,7.3%
12,C(COCC1CO1)OCC1CO1 (stereo not given),6.61%
13,O=C(O)C(Br)(Br)Br,0.0385%
14,c1cncc([C@@H]2CCCCN2)c1,20.6%
15,N#CN=C1SCCN1Cc1ccc(Cl)nc1,2.62%
16,Cc1ccc2cc(C)ccc2c1,3.43%
17,COc1ccc(C=O)cc1O,-2.7%
18,CCCOC(=O)c1cncn1C(C)c1ccccc1 (stereo not given),-0.406% [at 35.3 µM]
19,CN(C)C(=O)Oc1cc(OC(=O)N(C)C)cc(C(O)CNC(C)(C)C)c1 (stereo not given),-3.85% [at 35.3 µM]
20,O=C(NC(=O)c1c(F)cccc1F)Nc1cc(Cl)c(F)c(Cl)c1F,6.45%

row,Compound,"activity change, negative = cytotoxicity"
1,CC(C)(C)NC[C@H](O)c1ccc(O)cc1Cl,9.15% [at 35.3 µM]
2,C=C(Cl)CCl,-1.13%
3,CCC1(CC)C(=O)C=CNC1=O,-3.89% [at 35.3 µM]
4,NNCc1ccccc1,1.02%
5,CN(C)C1CCCCC1,7.43%
6,CC(C)(C)C(=O)Cl,-5.66%
7,S=C=S,-0.986%
8,CC(C)C(C)(N)C#N (stereo not given),-7.51%
9,CS(=O)(=O)c1ccc(C(=O)C2C(=O)CCCC2=O)c(Cl)c1COCC(F)(F)F,-3.81%
10,CNC(=O)Oc1ccccc1C(C)C,17.1%
11,ClCCN1CCCC1,0.938% [at 35.3 µM]
12,CC(C)[C@]12CC(=O)[C@H](C)[C@H]1C2,8.53%
13,COc1ccccc1OC,17.8%
14,CCCC(C)(COC(N)=O)COC(N)=O,-0.173%
15,CCC1(c2ccccc2)C(=O)N(COC)C(=O)N(COC)C1=O,3.34% [at 35.3 µM]
16,Cn1c(CCCC(=O)O)nc2cc(N(CCCl)CCCl)ccc21,1.12% [at 35.3 µM]
17,CN(C)CCc1c[nH]c2cccc(OP(=O)(O)O)c12,-1.76%
18,CCNc1nc(Cl)nc(NC(C)(C)C)n1,12.6%
19,CC[C@H](N)c1ccccc1,4.46%
20,C=C(C)[C@H]1CN[C@H](C(=O)O)[C@H]1CC(=O)O,-2.77% [at 35.3 µM]
